Results as given in paper PMC5540273 (PLoS ONE, 2017).

Tests used:
Conditions in all cases: concentration: 1 μM,replicates: in singlicate; n = 1
MTOR = system: MTOR
MUSK = system: MUSK
MYLK2 = system: MYLK2
MYLK4 = system: MYLK4
MYLK = system: MYLK
MYO3A = system: MYO3A
MYO3B = system: MYO3B
NDR1 = system: T1, NDR1
T1 construct: gene STK38

NDR2 = system: NDR2
NEK10 = system: NEK10
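Also: KINOMEscan kinase panel screen.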

| SMILES | %Inh (MTOR) [%] | %Inh (MUSK) [%] | %Inh (MYLK2) [%] | %Inh (MYLK4) [%] | %Inh (MYLK) [%] | %Inh (MYO3A) [%] | %Inh (MYO3B) [%] | %Inh (NDR1) [%] | %Inh (NDR2) [%] | %Inh (NEK10) [%] |
| --- | --- | --- | --- | --- | --- | --- | --- | --- | --- | --- |
| O=C(Nc1ccccc1)c1cccc(Oc2ccc3nccn3n2)c1 | 14 | 73 | 0 | 0 | 0 | 0 | 0 | 0 | 22 | 0 |
| Cl.Nc1n[nH]c2cc(-c3ccccn3)ccc12 [GSK2189892] | 0 | 0 | 5 | 29 | 18 | 0 | 0 | 0 | 0 | 2 |
| CCCC(=O)Nc1n[nH]c2ncccc12 [SB-601436] | 0 | 0 | 0 | 0 | 2 | 0 | 12 | 9 | 0 | 0 |
| Cc1ccn2nc(-c3ccc(F)cc3)c(-c3ccncc3)c2c1.Cl [GW457859] | 8 | 0 | 23 | 0 | 26 | 48 | 0 | 13 | 40 | 0 |
| CC(C)c1nc(-c2cccc(NS(=O)(=O)c3ccccc3)c2)c(-c2ccnc(Nc3ccc4c(c3)CN(C)CC4)n2)s1 [GSK1649598] | 0 | 15 | 0 | 13 | 13 | 48 | 0 | 31 | 0 | 0 |
| Cn1ccc2ncnc(Oc3ccc(NC(=O)Nc4cc(C(C)(C)C)on4)c(Cl)c3)c21 | 37 | 80 | 13 | 0 | 17 | 0 | 40 | 0 | 1 | 0 |
| COc1cc2nccc(Nc3ccc(Oc4ccccc4)cc3)c2cc1OC.Cl [GI261656] | 10 | 0 | 0 | 0 | 7 | 6 | 0 | 0 | 29 | 18 |
| CSc1nccc(-c2c(-c3ccc(F)cc3)ncn2CCCN2CCOCC2)n1.Cl [SB-217146] | 35 | 0 | 0 | 0 | 5 | 21 | 8 | 42 | 26 | 14 |
